# Assay results from article PMC11062922 (Nature Chemical Biology, 2023).
# Where two headings read alike, the source gives them in different places.
# Tests used:
# PRKD1 = details: read-out: apparent Kd; compound concentrations:100 nM and 1000 nM (sheet 'Lestaurtinib' of Supplementary Table 1),run:Lestaurtinib_02896_R3,Plate:MR030; n = 1
# PTK2B = details: read-out: apparent Kd, n = 1
# SIK3 = details: read-out: apparent Kd, n = 1
# [1] = compound concentrations:100 nM and 1000 nM (sheet 'Lestaurtinib' of Supplementary Table 1),run:Lestaurtinib_02443_R3,Plate:MR009
# [2] = compound concentrations:100 nM and 1000 nM (sheet 'Lestaurtinib' of Supplementary Table 1),run:Lestaurtinib_02473_R3,Plate:MR010
# [3] = compound concentrations:100 nM and 1000 nM (sheet 'Lestaurtinib' of Supplementary Table 1),run:Lestaurtinib_02496_R1,Plate:MR013
# [4] = compound concentrations:100 nM and 1000 nM (sheet 'Lestaurtinib' of Supplementary Table 1),run:Lestaurtinib_02496_R3,Plate:MR013
substance,measurement,setting,value
Lestaurtinib,potency estimated from few doses,PRKD1,141 nM
same,potency estimated from few doses,"PTK2B; compound concentrations:100 nM and 1000 nM (sheet 'Lestaurtinib' of Supplementary Table 1),run:Lestaurtinib_02339_R2,Plate:MR001",971 nM
same,potency estimated from few doses,"PTK2B; compound concentrations:100 nM and 1000 nM (sheet 'Lestaurtinib' of Supplementary Table 1),run:Lestaurtinib_02422_R1,Plate:MR006",859 nM
same,potency estimated from few doses,"PTK2B; compound concentrations:100 nM and 1000 nM (sheet 'Lestaurtinib' of Supplementary Table 1),run:Lestaurtinib_02437_R3,Plate:MR007",800 nM
same,potency estimated from few doses,PTK2B; [1],928 nM
same,potency estimated from few doses,PTK2B; [2],58.4 nM
same,potency estimated from few doses,"PTK2B; compound concentrations:100 nM and 1000 nM (sheet 'Lestaurtinib' of Supplementary Table 1),run:Lestaurtinib_02487_R1,Plate:MR012",209 nM
same,potency estimated from few doses,PTK2B; [3],974 nM
same,potency estimated from few doses,"PTK2B; compound concentrations:100 nM and 1000 nM (sheet 'Lestaurtinib' of Supplementary Table 1),run:Lestaurtinib_02496_R2,Plate:MR013",703 nM
same,potency estimated from few doses,PTK2B; [4],966 nM
same,potency estimated from few doses,"PTK2B; compound concentrations:100 nM and 1000 nM (sheet 'Lestaurtinib' of Supplementary Table 1),run:Lestaurtinib_02572_R1,Plate:MR015",615 nM
same,potency estimated from few doses,"PTK2B; compound concentrations:100 nM and 1000 nM (sheet 'Lestaurtinib' of Supplementary Table 1),run:Lestaurtinib_02572_R2,Plate:MR015",666 nM
same,potency estimated from few doses,"PTK2B; compound concentrations:100 nM and 1000 nM (sheet 'Lestaurtinib' of Supplementary Table 1),run:Lestaurtinib_02748_R1,Plate:MR024",954 nM
same,potency estimated from few doses,"PTK2B; compound concentrations:100 nM and 1000 nM (sheet 'Lestaurtinib' of Supplementary Table 1),run:Lestaurtinib_03172_R3,Plate:MR031",1240 nM
same,potency estimated from few doses,"SIK3; compound concentrations:100 nM and 1000 nM (sheet 'Lestaurtinib' of Supplementary Table 1),run:Lestaurtinib_02339_R3,Plate:MR001",1990 nM
same,potency estimated from few doses,"SIK3; compound concentrations:100 nM and 1000 nM (sheet 'Lestaurtinib' of Supplementary Table 1),run:Lestaurtinib_02367_R3,Plate:MR003",2180 nM
same,potency estimated from few doses,"SIK3; compound concentrations:100 nM and 1000 nM (sheet 'Lestaurtinib' of Supplementary Table 1),run:Lestaurtinib_02381_R2,Plate:MR004",2120 nM
same,potency estimated from few doses,"SIK3; compound concentrations:100 nM and 1000 nM (sheet 'Lestaurtinib' of Supplementary Table 1),run:Lestaurtinib_02381_R3,Plate:MR004",1930 nM
same,potency estimated from few doses,"SIK3; compound concentrations:100 nM and 1000 nM (sheet 'Lestaurtinib' of Supplementary Table 1),run:Lestaurtinib_02407_R3,Plate:MR005",1890 nM
same,potency estimated from few doses,"SIK3; compound concentrations:100 nM and 1000 nM (sheet 'Lestaurtinib' of Supplementary Table 1),run:Lestaurtinib_02422_R2,Plate:MR006",1760 nM
same,potency estimated from few doses,"SIK3; compound concentrations:100 nM and 1000 nM (sheet 'Lestaurtinib' of Supplementary Table 1),run:Lestaurtinib_02422_R3,Plate:MR006",1570 nM
same,potency estimated from few doses,"SIK3; compound concentrations:100 nM and 1000 nM (sheet 'Lestaurtinib' of Supplementary Table 1),run:Lestaurtinib_02437_R2,Plate:MR007",1400 nM
same,potency estimated from few doses,"SIK3; compound concentrations:100 nM and 1000 nM (sheet 'Lestaurtinib' of Supplementary Table 1),run:Lestaurtinib_02438_R1,Plate:MR008",1800 nM
same,potency estimated from few doses,"SIK3; compound concentrations:100 nM and 1000 nM (sheet 'Lestaurtinib' of Supplementary Table 1),run:Lestaurtinib_02438_R2,Plate:MR008",1720 nM
same,potency estimated from few doses,"SIK3; compound concentrations:100 nM and 1000 nM (sheet 'Lestaurtinib' of Supplementary Table 1),run:Lestaurtinib_02438_R3,Plate:MR008",1330 nM
same,potency estimated from few doses,"SIK3; compound concentrations:100 nM and 1000 nM (sheet 'Lestaurtinib' of Supplementary Table 1),run:Lestaurtinib_02443_R1,Plate:MR009",1970 nM
same,potency estimated from few doses,"SIK3; compound concentrations:100 nM and 1000 nM (sheet 'Lestaurtinib' of Supplementary Table 1),run:Lestaurtinib_02443_R2,Plate:MR009",1960 nM
same,potency estimated from few doses,SIK3; [1],964 nM
same,potency estimated from few doses,SIK3; [2],1240 nM
same,potency estimated from few doses,"SIK3; compound concentrations:100 nM and 1000 nM (sheet 'Lestaurtinib' of Supplementary Table 1),run:Lestaurtinib_02482_R3,Plate:MR011",1570 nM
same,potency estimated from few doses,"SIK3; compound concentrations:100 nM and 1000 nM (sheet 'Lestaurtinib' of Supplementary Table 1),run:Lestaurtinib_02487_R2,Plate:MR012",1700 nM
same,potency estimated from few doses,SIK3; [3],956 nM
same,potency estimated from few doses,SIK3; [4],1300 nM
same,potency estimated from few doses,"SIK3; compound concentrations:100 nM and 1000 nM (sheet 'Lestaurtinib' of Supplementary Table 1),run:Lestaurtinib_02566_R1,Plate:MR014",1420 nM
same,potency estimated from few doses,"SIK3; compound concentrations:100 nM and 1000 nM (sheet 'Lestaurtinib' of Supplementary Table 1),run:Lestaurtinib_02566_R3,Plate:MR014",1460 nM
same,potency estimated from few doses,"SIK3; compound concentrations:100 nM and 1000 nM (sheet 'Lestaurtinib' of Supplementary Table 1),run:Lestaurtinib_02577_R1,Plate:MR016",1590 nM
same,potency estimated from few doses,"SIK3; compound concentrations:100 nM and 1000 nM (sheet 'Lestaurtinib' of Supplementary Table 1),run:Lestaurtinib_02577_R2,Plate:MR016",1630 nM
same,potency estimated from few doses,"SIK3; compound concentrations:100 nM and 1000 nM (sheet 'Lestaurtinib' of Supplementary Table 1),run:Lestaurtinib_02577_R3,Plate:MR016",1960 nM
same,potency estimated from few doses,"SIK3; compound concentrations:100 nM and 1000 nM (sheet 'Lestaurtinib' of Supplementary Table 1),run:Lestaurtinib_02584_R2,Plate:MR017",1420 nM
same,potency estimated from few doses,"SIK3; compound concentrations:100 nM and 1000 nM (sheet 'Lestaurtinib' of Supplementary Table 1),run:Lestaurtinib_02584_R3,Plate:MR017",1300 nM
same,potency estimated from few doses,"SIK3; compound concentrations:100 nM and 1000 nM (sheet 'Lestaurtinib' of Supplementary Table 1),run:Lestaurtinib_02601_R1,Plate:MR018",1820 nM
same,potency estimated from few doses,"SIK3; compound concentrations:100 nM and 1000 nM (sheet 'Lestaurtinib' of Supplementary Table 1),run:Lestaurtinib_02601_R2,Plate:MR018",1650 nM
same,potency estimated from few doses,"SIK3; compound concentrations:100 nM and 1000 nM (sheet 'Lestaurtinib' of Supplementary Table 1),run:Lestaurtinib_02606_R2,Plate:MR019",1760 nM
